Measurements reported in PubChem BioAssay (NCI).
The panel holds about 83,000 compounds, 20% with a hit somewhere; the sample as a whole holds those more often.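 Assay: single dose, 48 h. Readout: percent growth (0 = no net growth; negative = cell death). Active: <10.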 A number with no mark means an inactive call. Active and inactive are the calls of the source.

Each compound was assayed on HL-60(TB) leukemia (assay: NCI-60 one-dose screen, 48 h (100 = growth as untreated, 0 = no growth, -100 = all killed)). Conditions: 10 µM unless noted.

Structure (SMILES)	growth
CCN1C(=O)N(CC)C2C1N=C(SC)N2/N=C/C=C/c1ccccc1OC (centres undefined)	-13.4% (active)
CCN1CCN(CC(=O)Nc2nc3ccc(NCc4ccc(F)cc4)cc3s2)CC1	96.4%
COc1cc(OC)c(/C=C/c2c3ccccc3cc[n+]2C)c(OC)c1	-25.1% (active)
COc1cc(OC)cc(C(=O)C[n+]2cccc3cc[nH]c32)c1	99%
CCOC(=O)NNc1[nH]c(-c2ccc(OC)cc2)cc1C#N	-42.4% (active)
c1ccc(-c2nc3sc(C(c4ccccc4)c4ccccc4)nn3c2-c2ccccc2)cc1	112%
CN1CCC(=C(c2ccccc2)c2ccccc2)C(c2ccccc2)C1 (centres undefined)	88%
CCc1ccc(Oc2c(-c3ccc(OCCc4cccc(C(F)(F)F)c4)cc3O)n[nH]c2C(F)(F)F)cc1	50.9%
COC1(OC)C2(Cl)C(Cl)=C(Cl)C1(Cl)C1COCC12 (centres undefined)	82.9%
CNC(=O)c1cc(Oc2cccc3nc(NC(=O)Nc4cc(C(F)(F)F)cc(C(F)(F)F)c4)ccc23)ccn1	70.5%
c1ccc(-c2cc3cc4ccccc4cn3c2)cc1	94.6%
Cc1ccc(S(=O)(=O)OC[C@]23CCC(C)(C)C[C@H]2C2=CC[C@@H]4[C@@]5(C)CCCNC(C)(C)[C@@H]5CC[C@@]4(C)[C@]2(C)CC3)cc1	24.5%
CC12OC(CC(O)C1O)n1c3ccccc3c3c4c(c5c6ccccc6n2c5c31)C(=O)N(CCN1CCCC1)C4=O (centres undefined)	18.3%
Cc1cccc(-c2nc(C(C)C)sc2-c2ccnc(NCCCNS(=O)(=O)c3ccc(Cl)cc3)c2)c1	80.1%
